In PubChem BioAssay (NCATS):
Values without a mark were called inactive. Records with an inconclusive call do not appear. Active and inactive are the calls of the source. Unless noted, calls follow the shape of the dose curve; as a rule, active = well fitted curve in either direction with a large enough effect (not every such curve was filed as active); inconclusive = small, poorly fitted or top-dose-only effect, or another doubt; inactive = flat fitted curve, though single readings scatter.

Experiments:
[1] = biological target: Lysosomal acid glucosylceramidase (Homo sapiens) (UniProt P04062); assay: Glucocerebrosidase-p2 (AID 348; in the data active = potency below about 10 µM; also: potency is read from the fitted curve at half-maximal effect); conditions: purified GBA, blue fluorogenic substrate, 40 min
Method in brief: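 Compounds titrated from 0.6 nM upwards against 0.2 nM enzyme in pH 5.9 citric acid/KH2PO4, taurocholate, tween-20; blue fluorogenic substrate 80 uM, 40 min room temperature, stopped and read Ex 365/Em 440 for AC50.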

[2] = AP1 Signaling Pathway (AID 357); conditions: ME-180 AP-1-bla reporter, EGF-induced, beta-lactamase ratio, 5 h; at 7.69 µM (top of the series) unless noted; also: % is scaled to controls: 0 for no effect and ±100 for the full control effect
Method in brief: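 AP-1-bla ME-180 cells with beta-lactamase reporter under AP-1 response element, stimulated with EC50 EGF; compounds titrated, 5 hours at 37 degrees Celsius. CCF4 read at 460/530 nm ratio; positive and negative modulators judged by AC50.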

[3] = NFAT Signaling Pathway (AID 444); conditions: Jurkat NFAT-bla M1, carbachol, beta-lactamase ratio, 5 h; at 7.69 µM (top of the series) unless noted;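 also: carbachol stimulus at about its EC50 of 1 µM final; % is scaled to controls: 0 for no effect and ±100 for the full control effect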
Method in brief: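 Jurkat cells with NFAT-driven β-lactamase reporter and co-expressed M1 receptor, stimulated with carbachol (final 1 uM, ~EC50), compound titration, 5 h at 37 °C. CCF4 loaded 1 h at RT; 460/530 nm ratio gave %activity and AC50.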

[4] = Stat Signaling Pathway (AID 446); conditions: ME-180 (cervical carcinoma) SIE beta-lactamase reporter, IL-6 stimulated, 5 h; at 7.69 µM (top of the series) unless noted;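 also: ME-180 cervical cancer cells given 40 pM IL-6 alongside compound; SIE-controlled beta-lactamase reporter measured as 460/530 nm FRET emission ratio; % is scaled to controls: 0 for no effect and ±100 for the full control effect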
Method in brief: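 IL-6/STAT signaling read in ME-180 cells via an SIE beta-lactamase reporter. Stimulus was 40 pM IL-6 (its AC50) for 5 hrs, so both activation and inhibition register.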

[5] = biological target: Glucocorticoid receptor (Homo sapiens) (UniProt P04150); assay: GR-EFC Redistribution (AID 451; calls by dose curve; also: potency is read from the fitted curve at half-maximal effect); conditions: CHO-K1 GR-EFC translocation, beta-gal luminescence, 2 h
Method in brief: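 CHO-K1 cells expressing nuclear EA and GR-ED fragments of b-gal; compounds titrated up to 46 uM final, 2 h at 37 C. GR nuclear translocation read as complemented b-gal luminescence after 1 h RT detection.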

[6] = biological target: Mitogen-activated protein kinase 10 (Mus musculus) (UniProt Q61831); assay: JNK3 AlphaScreen Assay (AID 530); conditions: JNK3 lysate, c-Jun phosphorylation; series mostly up to 57.1 µM;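 also: kinase came from lysate of stimulated human HepG2 cells; signal reports phosphorylation of biotinylated GST-cJun 1-79 at Ser73 with 10 µM ATP; % is scaled to controls: 0 for no effect and ±100 for the full control effect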
Method in brief: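 Pre-activated (IL-1β/TNFα) JNK3 in HepG2 lysates phosphorylates biotin-GST-cJun(1-79), 10 uM ATP; anti-phospho-cJun(Ser73) AlphaScreen read at room temperature, pH 7.6 Tris buffer. Compounds pre-incubated 15 min as titrations.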

[7] = biological target: 3',5'-cyclic-AMP phosphodiesterase 4B (Homo sapiens) (UniProt Q07343); assay: qHTS Assay for Inhibitors of PDE-IV (AID 607; active = well fitted activation curve with a large enough effect in the main read-out, with a control signal flat, not every such curve was filed as active; also: % of control where 0% means no effect); conditions: HEK293 ACTOne CNG channel cells, membrane potential fluorescence; series mostly up to 22.9 µM
Method in brief: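 Live HEK293 cells with a modified cyclic nucleotide-gated (CNG) channel report intracellular cAMP via membrane-potential dye fluorescence (ex 535/em 590 nm). Endogenous PDE-IV was targeted. Compounds were tested at up to 22.9 uM final; RO 20-1724 100 uM served as control.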

[8] = Primary qHTS for small molecule stabilizers of the endoplasmic reticulum resident proteome: Secreted ER Calcium Modulated Protein (SERCaMP) assay (AID 1508630; active = well fitted curve in the direction sought with a large enough effect; an effect the other way counts as inactive or inconclusive; also: % is scaled to controls: 0 for no effect and ±100 for the full control effect); conditions: SH-SY5Y GLuc-SERCaMP (Gaussia luciferase released on ER calcium loss) secretion, thapsigargin, luminescence; series mostly up to 38.4 µM
Method in brief: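 GLuc-SERCaMP-expressing SH-SY5Y cells, pretreated 16 h with compound, are challenged with thapsigargin to empty ER calcium stores; after 4 h, coelenterazine is added directly to the medium and luminescence is imaged.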

[9] = biological target: Cytochrome P450 3A4 (Homo sapiens) (UniProt P08684); assay: qHTS Assay for Inhibitors and Substrates of Cytochrome P450 3A4 (AID 884; active = well fitted curve in the direction sought with a large enough effect; an effect the other way counts as inactive or inconclusive; also: nearly all actives have a fitted effect of over 50% in size; also: potency is read from the fitted curve at half-maximal effect); conditions: recombinant CYP3A4, Luciferin-PPXE luminescence; series mostly up to 57.1 µM
Method in brief: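 20 nM human CYP3A4 with 25 uM Luciferin-PPXE (at KM) in 200 mM KPO4, preincubated 10 min with compound; NADPH regeneration started a 60 min RT reaction. Luciferin detected by luminescence, normalized to 57 uM ketoconazole as full inhibition.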

[10] = biological target: Cytochrome P450 3A4 (Homo sapiens) (UniProt P08684); assay: qHTS Assay for Activators of Cytochrome P450 3A4 (AID 885; active = well fitted curve in the direction sought with a large enough effect; an effect the other way counts as inactive or inconclusive; also: nearly all actives have a fitted effect of over 65% in size); conditions: recombinant CYP3A4, Luciferin-PPXE luminescence, 60 min; series mostly up to 57.1 µM
Method in brief: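 Quantitative HTS format: compounds preincubated with 20nM human CYP3A4 and Luciferin-PPXE substrate at KM, reaction started by NADPH regeneration, stopped after 60 min, luciferase luminescence read 20 min later.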

[11] = biological target: Ubiquitin carboxyl-terminal hydrolase 1 (Homo sapiens) (UniProt O94782); assay: Inhibitors of USP1/UAF1: Pilot qHTS (AID 504865; active = well fitted curve in the direction sought with a large enough effect; an effect the other way counts as inactive or inconclusive;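 also: rhodamine fluorescence freed from ubiquitin-rhodamine substrate followed over time; top concentration of the series differs between compounds; % is scaled to controls: 0 for no effect and ±100 for the full control effect; nearly all actives have a fitted effect of over 35% in size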); conditions: purified USP1/UAF1, Ub-rhodamine cleavage fluorescence; series mostly up to 54.9 µM
Method in brief: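 1nM USP1/UAF1 + cpd, 15 min RT; start w/ Ub-Rho 150nM final; kinetic FL 480/540 nm, 6 reads q60 s. Buffer 50mM HEPES pH 7.8, 0.5mM EDTA, 1mM TCEP, 0.01% Tween-20, 0.1 mg/ml BSA.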

[12] = biological target: Cytochrome P450 2D6 (Homo sapiens) (UniProt P10635); assay: qHTS Assay for Inhibitors and Substrates of Cytochrome P450 2D6 (AID 891; active = well fitted curve in the direction sought with a large enough effect; an effect the other way counts as inactive or inconclusive; also: potency is read from the fitted curve at half-maximal effect; nearly all actives have a fitted effect of over 60% in size); conditions: recombinant CYP2D6, luciferin-ME EGE luminescence; series mostly up to 57.1 µM
Method in brief: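 Human CYP2D6 (5 nM) with 30 uM Luciferin-ME EGE (at Km) in 100 mM KPO4, compound preincubated 10 min, then NADPH regeneration system for 60 min at room temperature. Luciferin read by luminescence; normalized to 1.43 uM quinidine.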

[13] = biological target: Glucocorticoid receptor (Homo sapiens) (UniProt P04150); assay: GR-GFP Redistribution (AID 450;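 active = compounds whose dose series gives a full or clear partial fitted curve of increased nuclear translocation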; also: potency is read from the fitted curve at half-maximal effect); conditions: U2OS GR-GFP nuclear translocation, laser cytometry, 2 h

Sequence of Glucocorticoid receptor (Homo sapiens) (P04150 whole entry, looked up, the tested form may be a part): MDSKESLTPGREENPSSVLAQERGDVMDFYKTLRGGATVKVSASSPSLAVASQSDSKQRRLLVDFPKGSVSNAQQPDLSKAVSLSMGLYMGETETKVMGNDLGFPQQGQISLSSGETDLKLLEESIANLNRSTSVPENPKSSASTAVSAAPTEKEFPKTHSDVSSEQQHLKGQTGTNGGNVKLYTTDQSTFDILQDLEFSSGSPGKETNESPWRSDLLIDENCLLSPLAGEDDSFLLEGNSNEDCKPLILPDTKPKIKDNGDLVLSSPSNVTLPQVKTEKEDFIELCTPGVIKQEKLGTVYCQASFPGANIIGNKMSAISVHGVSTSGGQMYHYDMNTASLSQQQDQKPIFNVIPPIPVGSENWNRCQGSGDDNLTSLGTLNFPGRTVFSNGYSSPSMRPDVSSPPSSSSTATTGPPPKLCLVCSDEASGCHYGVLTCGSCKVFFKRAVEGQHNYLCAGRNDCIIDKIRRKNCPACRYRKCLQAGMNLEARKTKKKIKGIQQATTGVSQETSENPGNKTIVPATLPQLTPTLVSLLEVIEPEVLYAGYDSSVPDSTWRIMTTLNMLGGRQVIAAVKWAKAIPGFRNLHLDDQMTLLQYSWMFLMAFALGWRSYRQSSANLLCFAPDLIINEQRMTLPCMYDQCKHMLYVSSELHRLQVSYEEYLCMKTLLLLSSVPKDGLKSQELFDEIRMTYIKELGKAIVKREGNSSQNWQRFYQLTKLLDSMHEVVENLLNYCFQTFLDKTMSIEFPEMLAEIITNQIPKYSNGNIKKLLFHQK
Sequence of 3',5'-cyclic-AMP phosphodiesterase 4B (Homo sapiens) (Q07343 whole entry, looked up): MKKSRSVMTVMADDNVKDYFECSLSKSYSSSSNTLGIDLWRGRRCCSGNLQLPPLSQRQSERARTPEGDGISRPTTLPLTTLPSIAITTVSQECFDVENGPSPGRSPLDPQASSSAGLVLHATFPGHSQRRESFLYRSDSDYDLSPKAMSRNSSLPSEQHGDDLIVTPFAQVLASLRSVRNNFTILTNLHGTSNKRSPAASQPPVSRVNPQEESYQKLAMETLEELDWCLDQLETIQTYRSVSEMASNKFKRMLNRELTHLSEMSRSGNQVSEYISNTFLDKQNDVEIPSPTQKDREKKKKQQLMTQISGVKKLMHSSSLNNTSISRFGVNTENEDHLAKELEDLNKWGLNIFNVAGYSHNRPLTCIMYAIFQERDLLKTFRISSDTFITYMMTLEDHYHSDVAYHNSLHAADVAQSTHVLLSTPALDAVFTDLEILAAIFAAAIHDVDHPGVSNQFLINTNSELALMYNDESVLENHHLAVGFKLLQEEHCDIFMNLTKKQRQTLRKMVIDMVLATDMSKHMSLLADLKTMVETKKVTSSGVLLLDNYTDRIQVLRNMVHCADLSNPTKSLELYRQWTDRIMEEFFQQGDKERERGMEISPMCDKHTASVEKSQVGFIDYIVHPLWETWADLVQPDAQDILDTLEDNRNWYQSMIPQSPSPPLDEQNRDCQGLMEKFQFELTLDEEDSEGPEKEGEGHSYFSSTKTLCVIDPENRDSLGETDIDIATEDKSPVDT
Sequence of Lysosomal acid glucosylceramidase (Homo sapiens) (P04062 whole entry, looked up): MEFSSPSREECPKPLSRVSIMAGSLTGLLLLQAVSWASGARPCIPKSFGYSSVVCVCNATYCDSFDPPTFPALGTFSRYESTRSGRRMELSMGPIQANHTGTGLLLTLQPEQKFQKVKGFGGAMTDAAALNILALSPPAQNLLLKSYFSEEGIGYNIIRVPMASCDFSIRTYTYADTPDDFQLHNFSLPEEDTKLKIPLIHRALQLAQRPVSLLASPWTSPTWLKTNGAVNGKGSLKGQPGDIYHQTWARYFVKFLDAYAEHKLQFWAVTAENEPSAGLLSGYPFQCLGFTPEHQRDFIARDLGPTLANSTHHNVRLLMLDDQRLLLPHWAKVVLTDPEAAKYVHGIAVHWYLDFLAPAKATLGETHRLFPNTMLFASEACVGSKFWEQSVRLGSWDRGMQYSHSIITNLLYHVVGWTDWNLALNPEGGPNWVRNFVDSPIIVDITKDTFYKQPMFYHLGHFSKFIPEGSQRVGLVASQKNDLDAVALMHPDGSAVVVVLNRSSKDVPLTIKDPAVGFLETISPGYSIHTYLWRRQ
Sequence of Cytochrome P450 3A4 (Homo sapiens) (P08684 whole entry, looked up): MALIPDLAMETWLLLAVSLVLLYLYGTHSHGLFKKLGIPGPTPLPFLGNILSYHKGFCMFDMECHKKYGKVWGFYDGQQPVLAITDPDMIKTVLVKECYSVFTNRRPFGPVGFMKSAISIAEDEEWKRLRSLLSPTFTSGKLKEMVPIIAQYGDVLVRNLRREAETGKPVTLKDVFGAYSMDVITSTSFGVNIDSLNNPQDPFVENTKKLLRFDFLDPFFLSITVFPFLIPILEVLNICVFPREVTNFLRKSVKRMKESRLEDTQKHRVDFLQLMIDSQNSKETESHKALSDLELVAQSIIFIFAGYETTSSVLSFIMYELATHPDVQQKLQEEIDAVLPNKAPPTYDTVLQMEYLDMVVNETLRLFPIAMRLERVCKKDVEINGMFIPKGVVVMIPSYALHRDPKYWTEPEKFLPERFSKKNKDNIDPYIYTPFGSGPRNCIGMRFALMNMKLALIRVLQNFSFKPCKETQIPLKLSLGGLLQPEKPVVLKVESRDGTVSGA
Sequence of Ubiquitin carboxyl-terminal hydrolase 1 (Homo sapiens) (O94782 whole entry, looked up): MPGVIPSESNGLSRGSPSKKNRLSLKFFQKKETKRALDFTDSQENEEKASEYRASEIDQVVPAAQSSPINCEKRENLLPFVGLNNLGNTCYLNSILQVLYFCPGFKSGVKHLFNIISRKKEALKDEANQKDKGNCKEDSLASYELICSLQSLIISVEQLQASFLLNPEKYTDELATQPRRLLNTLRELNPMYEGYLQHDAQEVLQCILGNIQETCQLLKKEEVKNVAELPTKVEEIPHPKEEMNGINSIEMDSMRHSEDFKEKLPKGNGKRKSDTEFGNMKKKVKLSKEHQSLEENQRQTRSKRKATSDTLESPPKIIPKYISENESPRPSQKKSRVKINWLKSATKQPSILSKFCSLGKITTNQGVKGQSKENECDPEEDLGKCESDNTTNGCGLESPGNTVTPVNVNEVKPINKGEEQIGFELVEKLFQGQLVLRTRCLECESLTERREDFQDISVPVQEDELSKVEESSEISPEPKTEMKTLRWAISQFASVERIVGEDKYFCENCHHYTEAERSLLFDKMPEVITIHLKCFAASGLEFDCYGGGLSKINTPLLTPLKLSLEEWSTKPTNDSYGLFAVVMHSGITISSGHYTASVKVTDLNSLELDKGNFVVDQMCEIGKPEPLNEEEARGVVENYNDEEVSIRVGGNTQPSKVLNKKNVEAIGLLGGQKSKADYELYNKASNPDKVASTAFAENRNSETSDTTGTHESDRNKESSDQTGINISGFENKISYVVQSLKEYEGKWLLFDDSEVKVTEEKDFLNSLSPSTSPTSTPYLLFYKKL
Sequence of Cytochrome P450 2D6 (Homo sapiens) (P10635 whole entry, looked up): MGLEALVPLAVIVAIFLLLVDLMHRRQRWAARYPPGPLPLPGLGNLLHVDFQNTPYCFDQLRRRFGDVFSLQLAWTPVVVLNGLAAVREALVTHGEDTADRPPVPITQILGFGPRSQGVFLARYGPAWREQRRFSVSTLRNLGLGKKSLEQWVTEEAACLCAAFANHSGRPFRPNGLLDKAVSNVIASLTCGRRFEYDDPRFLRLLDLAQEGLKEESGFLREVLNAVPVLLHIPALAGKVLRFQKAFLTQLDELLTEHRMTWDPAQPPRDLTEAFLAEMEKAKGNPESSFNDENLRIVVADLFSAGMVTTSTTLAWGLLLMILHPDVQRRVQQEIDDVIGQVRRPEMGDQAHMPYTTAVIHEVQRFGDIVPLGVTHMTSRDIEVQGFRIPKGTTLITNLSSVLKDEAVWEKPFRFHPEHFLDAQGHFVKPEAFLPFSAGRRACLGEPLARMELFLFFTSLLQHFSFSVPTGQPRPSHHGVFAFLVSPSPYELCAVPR

Row | Compound | Potency [1] [µM] | activity change, negative = inhibition [2] [%] | activity change, negative = inhibition [3] [%] | activity, negative = inhibition [4] [%] | Potency [5] [µM] | Potency [6] | Potency [7] | outcome [8] | Potency [9] | Potency [10] | Potency [11] | Potency [12] | Potency [13] [µM]
1 | COC(=O)N1CCC[C@@]2(CCN(Cc3nccs3)C2)C1 | > 11.4 | 1.72 | 14.9 | -4.13 | > 46 | inactive | inactive | inactive |  |  |  |  | 
2 | COc1ccc(C(=O)N2CCC3(CCN(Cc4nccs4)CC3)CC2)cc1 | > 11.4 | -14.6 | -8.01 | -11.9 | > 46 | inactive | inactive | inactive | inactive |  |  |  | 
3 | CS(=O)(=O)N1CCC2(CCCN(Cc3cc(C(F)(F)F)cc(C(F)(F)F)c3)C2)CC1 | > 11.4 | 20 | -14.4 | 5.1 | > 46 | inactive | inactive | inactive |  |  |  |  | 
4 | Cc1noc(C)c1C(=O)N1CCC2(CCCN(c3ncccn3)C2)CC1 | > 11.4 | -6.23 | 7.66 | -4.43 | > 46 | inactive | inactive | inactive |  |  |  |  | 
5 | Cc1noc(C)c1C(=O)N1CCC2(CCCN(c3ccccn3)C2)CC1 | > 11.4 | -4.45 | -10.8 | -8.83 | > 46 | inactive | inactive | inactive |  | inactive |  |  | 
6 | COc1ccc(C(=O)N2CCC[C@@]3(CCN(Cc4ccccc4OC)C3)C2)cc1 | > 11.4 | 11.7 | -18.6 | 5.47 | > 46 | inactive | inactive | inactive |  |  |  |  | 
7 | O=C(c1ccncc1)N1CCC2(CCCN(c3ccc(-c4ccccc4)cc3)C2)CC1 | > 11.4 | -6.85 | 14.6 | -6.26 | > 46 | inactive | inactive | inactive |  |  |  |  | 
8 | COc1ccc(C(=O)N2CCC3(CCCN(c4ccccn4)C3)CC2)cc1 | > 11.4 | -4.8 | -8.78 | -3.02 | > 46 | inactive | inactive | inactive |  |  |  |  | 
9 | c1cncc(CNc2ccnc(-c3cccnc3)n2)c1 | > 11.4 | 8.01 | 10.2 | 8.94 | > 46 | inactive | inactive | inactive |  |  | inactive |  | 
10 | O=S(=O)(c1ccccc1)N1CCC2(CCCN(C(c3ccccc3)c3ccccc3)C2)CC1 | > 11.4 | -2.18 | -9.54 | -3.12 | > 46 | inactive | inactive | inactive | 2 µM (active) | inactive |  | 0.501 µM (active) | 
11 | N#Cc1ccc(CN2CC3(CCN(C(=O)c4csnn4)CC3)C2)cc1 | > 11.4 | -0.499 | -22.3 | 5.17 | > 46 | inactive | inactive | inactive |  |  |  |  | 
12 | O=C(Nc1cccc(F)c1)N1CCCC2(CCN(C(=O)c3csnn3)CC2)C1 | > 11.4 | -12.3 | -19.5 | -9.38 | > 46 | inactive | inactive | inactive |  |  |  |  | 
13 | O=C(c1cccc(F)c1)N1CCC[C@@]2(CCN(Cc3ccncc3)C2)C1 | > 11.4 | -12 | -14.7 | -0.901 | > 46 | inactive | inactive | inactive | 3.16 µM (active) | inactive |  |  | 
14 | COc1ccc(C(=O)N2CCC3(CCN(C(=O)Nc4ccccc4)CC3)CC2)cc1 | > 11.4 | 0.785 | 6.48 | -6.61 | > 46 | inactive | inactive | inactive |  |  |  |  | 
15 | COc1ccc(-n2c(=O)c(-c3ccc(F)cc3)nc3cnc(OC)nc32)cc1 | > 11.4 | -6.43 | 8.51 | -13.4 |  | inactive | inactive | inactive |  | inactive |  |  | > 9.22
16 | O=C(Nc1ccccc1)N1CCC2(CCNCC2)CC1 | > 11.4 | -1.92 | -7.88 | 10.8 | > 46 | inactive | inactive | inactive |  |  |  |  | 
17 | COCC(=O)N1CCC2(CCCN(c3ccccn3)C2)CC1 | > 11.4 | 0.674 | -15.3 | 11.7 | > 46 | inactive | inactive | inactive |  |  |  |  | 
